In the supplement of paper PMC11732987, “Enantioselective OTUD7B fragment discovery through chemoproteomics screening and high-throughput optimisation” (Communications Chemistry, 2025):

How the values were obtained:
Experiment in all cases: log2 ratio of Biotin-Ahx-Ub-VS probe labelling (fragment/DMSO); higher = less target engagement (more negative = stronger competition), active = hit call of the paper (q ≤ 0.05, log2 ratio ≤ -1)
Details in all cases: compound concentration: 200 uM; treatment time: 3 h
USP42 = molecular target: T1, USP42 (UniProt Q9H9J4)
T1 sequence (whole entry): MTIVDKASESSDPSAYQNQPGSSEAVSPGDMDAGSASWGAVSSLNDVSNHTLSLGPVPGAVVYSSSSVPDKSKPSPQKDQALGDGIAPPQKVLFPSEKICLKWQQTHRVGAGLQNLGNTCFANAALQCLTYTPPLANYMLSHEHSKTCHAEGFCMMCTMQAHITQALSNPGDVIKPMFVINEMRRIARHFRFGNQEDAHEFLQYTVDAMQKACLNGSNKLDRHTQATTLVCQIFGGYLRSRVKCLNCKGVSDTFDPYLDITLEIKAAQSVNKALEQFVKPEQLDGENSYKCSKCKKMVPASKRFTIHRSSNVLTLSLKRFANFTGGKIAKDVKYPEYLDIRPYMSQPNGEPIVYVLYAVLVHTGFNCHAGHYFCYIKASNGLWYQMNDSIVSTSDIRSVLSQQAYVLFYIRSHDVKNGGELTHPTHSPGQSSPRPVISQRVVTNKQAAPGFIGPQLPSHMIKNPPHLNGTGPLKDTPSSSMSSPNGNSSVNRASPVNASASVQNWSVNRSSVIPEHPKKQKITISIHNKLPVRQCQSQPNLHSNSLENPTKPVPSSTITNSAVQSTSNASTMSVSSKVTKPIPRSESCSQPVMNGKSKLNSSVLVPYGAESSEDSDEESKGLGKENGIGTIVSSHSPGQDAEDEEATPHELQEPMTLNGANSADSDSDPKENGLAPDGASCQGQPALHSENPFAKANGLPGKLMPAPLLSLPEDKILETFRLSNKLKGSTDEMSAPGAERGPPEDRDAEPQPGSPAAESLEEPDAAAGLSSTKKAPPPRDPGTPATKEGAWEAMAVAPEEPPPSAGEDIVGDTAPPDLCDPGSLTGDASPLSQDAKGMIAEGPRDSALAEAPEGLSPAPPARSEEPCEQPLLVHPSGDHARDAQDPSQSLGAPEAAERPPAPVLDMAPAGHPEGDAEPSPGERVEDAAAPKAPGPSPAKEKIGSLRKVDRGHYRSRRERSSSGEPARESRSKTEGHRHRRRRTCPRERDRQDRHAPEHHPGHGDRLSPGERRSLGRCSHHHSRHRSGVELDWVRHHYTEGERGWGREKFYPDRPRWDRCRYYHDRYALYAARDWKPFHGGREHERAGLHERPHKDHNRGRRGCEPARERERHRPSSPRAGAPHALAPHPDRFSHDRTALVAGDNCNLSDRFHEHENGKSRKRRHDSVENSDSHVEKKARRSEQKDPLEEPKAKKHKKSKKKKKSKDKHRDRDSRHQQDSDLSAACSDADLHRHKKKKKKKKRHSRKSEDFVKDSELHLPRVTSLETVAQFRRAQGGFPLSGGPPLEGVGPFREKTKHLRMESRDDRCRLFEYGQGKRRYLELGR
Method in brief: (§1)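 HEK293T lysate (495 µg per sample, in Tris/CHAPS/IGEPAL buffer with protease inhibitors) was treated in triplicate with fragment at 200 µM or with DMSO for 3 h. It was then treated with Biotin-Ahx-Ub-VS (0.5 µM final) for 1 h. Labelled DUBs were NeutrAvidin-enriched, digested with LysC and trypsin, and run by diaPASEF LC-MS/MS. Spectronaut label-free quantities were global-median-normalised. Values are average log2 ratios fragment/DMSO by unpaired t-test, using proteins with ≥2 unique peptides.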

USP46 = USP46 (UniProt P62068)
Method in brief: as §1

USP47 = molecular target: T2, USP47 (UniProt Q96K76)
T2 sequence (whole entry): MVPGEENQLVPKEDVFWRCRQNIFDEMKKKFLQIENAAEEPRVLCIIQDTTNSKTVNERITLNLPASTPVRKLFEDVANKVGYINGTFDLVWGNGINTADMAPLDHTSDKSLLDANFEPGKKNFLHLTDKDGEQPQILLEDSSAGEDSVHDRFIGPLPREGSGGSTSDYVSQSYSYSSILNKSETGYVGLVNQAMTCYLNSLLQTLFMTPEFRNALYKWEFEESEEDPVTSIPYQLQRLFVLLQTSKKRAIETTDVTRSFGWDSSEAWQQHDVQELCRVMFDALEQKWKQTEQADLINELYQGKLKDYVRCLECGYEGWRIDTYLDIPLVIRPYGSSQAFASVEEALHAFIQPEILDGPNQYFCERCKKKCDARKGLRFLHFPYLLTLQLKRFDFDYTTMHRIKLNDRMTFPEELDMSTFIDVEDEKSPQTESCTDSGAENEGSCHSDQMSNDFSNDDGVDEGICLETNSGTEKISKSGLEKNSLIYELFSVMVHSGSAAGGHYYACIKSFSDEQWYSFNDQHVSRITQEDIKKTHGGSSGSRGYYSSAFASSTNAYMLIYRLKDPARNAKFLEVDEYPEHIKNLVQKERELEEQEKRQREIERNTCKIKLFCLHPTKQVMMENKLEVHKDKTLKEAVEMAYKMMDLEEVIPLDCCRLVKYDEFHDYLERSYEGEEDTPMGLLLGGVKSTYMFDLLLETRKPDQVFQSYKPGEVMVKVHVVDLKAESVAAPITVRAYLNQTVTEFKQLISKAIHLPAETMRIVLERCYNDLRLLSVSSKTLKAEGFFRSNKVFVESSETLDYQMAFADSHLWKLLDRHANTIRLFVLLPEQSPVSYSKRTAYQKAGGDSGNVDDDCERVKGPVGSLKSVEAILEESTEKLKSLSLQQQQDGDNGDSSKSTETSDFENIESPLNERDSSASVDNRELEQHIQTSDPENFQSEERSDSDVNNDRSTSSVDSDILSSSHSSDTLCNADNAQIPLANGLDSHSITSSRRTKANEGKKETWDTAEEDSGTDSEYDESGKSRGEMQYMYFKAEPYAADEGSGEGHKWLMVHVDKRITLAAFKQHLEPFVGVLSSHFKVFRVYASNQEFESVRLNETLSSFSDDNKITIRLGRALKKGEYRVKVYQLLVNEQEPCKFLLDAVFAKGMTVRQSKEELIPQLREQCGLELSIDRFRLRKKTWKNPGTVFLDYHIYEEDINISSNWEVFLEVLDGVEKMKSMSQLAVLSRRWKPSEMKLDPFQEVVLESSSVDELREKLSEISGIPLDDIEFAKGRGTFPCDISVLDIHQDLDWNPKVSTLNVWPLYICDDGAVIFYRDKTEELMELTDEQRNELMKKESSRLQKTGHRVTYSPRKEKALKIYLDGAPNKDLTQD
Method in brief: as §1

USP48 = molecular target: T3, USP48 (UniProt Q86UV5)
T3 sequence (whole entry): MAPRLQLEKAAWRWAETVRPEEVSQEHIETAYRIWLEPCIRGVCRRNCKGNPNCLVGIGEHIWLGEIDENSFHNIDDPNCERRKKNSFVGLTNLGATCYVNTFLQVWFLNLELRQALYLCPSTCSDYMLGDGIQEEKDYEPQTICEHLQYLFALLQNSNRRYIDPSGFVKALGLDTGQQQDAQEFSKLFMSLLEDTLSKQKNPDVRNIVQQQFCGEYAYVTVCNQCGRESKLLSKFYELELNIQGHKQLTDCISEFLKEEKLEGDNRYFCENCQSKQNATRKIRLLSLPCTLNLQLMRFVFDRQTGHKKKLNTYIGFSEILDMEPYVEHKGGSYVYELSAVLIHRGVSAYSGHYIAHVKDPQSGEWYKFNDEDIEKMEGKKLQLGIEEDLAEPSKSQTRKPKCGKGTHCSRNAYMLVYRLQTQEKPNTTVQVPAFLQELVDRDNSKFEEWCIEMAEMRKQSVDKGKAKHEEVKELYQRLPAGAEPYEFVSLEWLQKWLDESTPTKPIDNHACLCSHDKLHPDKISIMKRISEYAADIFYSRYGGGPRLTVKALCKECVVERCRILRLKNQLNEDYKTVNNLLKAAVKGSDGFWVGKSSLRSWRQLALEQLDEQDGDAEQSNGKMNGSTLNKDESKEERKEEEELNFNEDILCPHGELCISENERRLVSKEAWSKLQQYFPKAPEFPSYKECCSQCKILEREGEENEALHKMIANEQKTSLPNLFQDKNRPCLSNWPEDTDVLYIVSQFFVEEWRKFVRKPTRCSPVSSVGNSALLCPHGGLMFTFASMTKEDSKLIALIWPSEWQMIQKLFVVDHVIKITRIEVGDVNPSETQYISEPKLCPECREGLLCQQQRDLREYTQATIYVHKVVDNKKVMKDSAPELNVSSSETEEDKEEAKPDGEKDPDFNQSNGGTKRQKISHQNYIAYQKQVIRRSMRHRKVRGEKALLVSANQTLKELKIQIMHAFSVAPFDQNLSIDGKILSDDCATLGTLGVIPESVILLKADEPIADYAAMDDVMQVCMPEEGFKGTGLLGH
Method in brief: as §1

USP5 = molecular target: T4, USP5 (UniProt P45974)
T4 sequence (whole entry): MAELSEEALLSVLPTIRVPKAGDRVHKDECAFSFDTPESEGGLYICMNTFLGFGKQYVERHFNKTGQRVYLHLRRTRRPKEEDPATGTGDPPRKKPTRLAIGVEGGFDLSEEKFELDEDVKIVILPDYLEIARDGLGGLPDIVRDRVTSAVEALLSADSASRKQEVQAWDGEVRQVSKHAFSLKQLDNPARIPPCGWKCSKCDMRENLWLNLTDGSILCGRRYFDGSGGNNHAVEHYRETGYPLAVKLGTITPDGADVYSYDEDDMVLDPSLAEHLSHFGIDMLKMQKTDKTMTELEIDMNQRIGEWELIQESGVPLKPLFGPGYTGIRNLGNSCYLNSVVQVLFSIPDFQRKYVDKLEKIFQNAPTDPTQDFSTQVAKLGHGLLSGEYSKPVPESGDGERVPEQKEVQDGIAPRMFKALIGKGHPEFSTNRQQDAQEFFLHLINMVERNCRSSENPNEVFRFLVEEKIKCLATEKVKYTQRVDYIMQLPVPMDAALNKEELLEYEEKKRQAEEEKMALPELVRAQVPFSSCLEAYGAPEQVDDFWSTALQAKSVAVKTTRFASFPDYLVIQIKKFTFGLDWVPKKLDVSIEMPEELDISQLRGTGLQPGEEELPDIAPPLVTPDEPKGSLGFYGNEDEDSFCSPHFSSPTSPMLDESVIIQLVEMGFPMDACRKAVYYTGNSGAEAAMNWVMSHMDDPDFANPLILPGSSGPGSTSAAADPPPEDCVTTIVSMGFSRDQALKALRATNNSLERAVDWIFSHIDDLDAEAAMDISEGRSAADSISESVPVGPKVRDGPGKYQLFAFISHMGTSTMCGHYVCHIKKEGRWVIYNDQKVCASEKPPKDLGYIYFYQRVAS
Method in brief: as §1

USP54 = USP54 (UniProt Q70EL1)
Method in brief: as §1

USP7 = USP7 (UniProt Q93009)
Method in brief: as §1

USP8 = molecular target: T5, USP8 (UniProt P40818)
T5 sequence (whole entry): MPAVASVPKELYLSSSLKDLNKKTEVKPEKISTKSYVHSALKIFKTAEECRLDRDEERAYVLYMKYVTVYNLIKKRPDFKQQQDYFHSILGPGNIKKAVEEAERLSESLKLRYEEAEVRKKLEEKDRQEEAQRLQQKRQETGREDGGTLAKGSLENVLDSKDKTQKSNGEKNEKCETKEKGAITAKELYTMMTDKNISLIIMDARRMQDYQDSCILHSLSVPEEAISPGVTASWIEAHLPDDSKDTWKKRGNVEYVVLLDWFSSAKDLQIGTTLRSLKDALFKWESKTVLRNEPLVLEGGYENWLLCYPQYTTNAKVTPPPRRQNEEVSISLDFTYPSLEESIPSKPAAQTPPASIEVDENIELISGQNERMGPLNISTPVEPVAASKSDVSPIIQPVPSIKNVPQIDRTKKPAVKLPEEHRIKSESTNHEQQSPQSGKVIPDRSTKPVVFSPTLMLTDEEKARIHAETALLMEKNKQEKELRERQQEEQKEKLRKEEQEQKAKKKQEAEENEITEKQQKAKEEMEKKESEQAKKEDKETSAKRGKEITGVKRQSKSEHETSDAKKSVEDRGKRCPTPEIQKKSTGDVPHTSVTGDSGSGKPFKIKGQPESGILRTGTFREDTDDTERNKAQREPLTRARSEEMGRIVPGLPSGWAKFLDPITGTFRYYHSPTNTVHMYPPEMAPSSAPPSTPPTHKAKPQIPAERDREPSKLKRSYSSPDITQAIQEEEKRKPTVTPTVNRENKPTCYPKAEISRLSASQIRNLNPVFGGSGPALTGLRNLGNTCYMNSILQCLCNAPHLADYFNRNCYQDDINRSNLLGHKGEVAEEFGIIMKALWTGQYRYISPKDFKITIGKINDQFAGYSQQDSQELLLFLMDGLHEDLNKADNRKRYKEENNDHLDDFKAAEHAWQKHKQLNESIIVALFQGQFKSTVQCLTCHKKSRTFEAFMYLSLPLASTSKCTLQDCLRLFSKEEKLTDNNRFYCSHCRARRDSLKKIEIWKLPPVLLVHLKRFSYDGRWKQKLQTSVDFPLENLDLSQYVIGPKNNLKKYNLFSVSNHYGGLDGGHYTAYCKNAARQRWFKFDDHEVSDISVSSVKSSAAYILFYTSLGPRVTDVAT
Method in brief: as §1

Measured: log2 ratio of Biotin-Ahx-Ub-VS probe labelling

Chain of USP46 (P62068 whole entry): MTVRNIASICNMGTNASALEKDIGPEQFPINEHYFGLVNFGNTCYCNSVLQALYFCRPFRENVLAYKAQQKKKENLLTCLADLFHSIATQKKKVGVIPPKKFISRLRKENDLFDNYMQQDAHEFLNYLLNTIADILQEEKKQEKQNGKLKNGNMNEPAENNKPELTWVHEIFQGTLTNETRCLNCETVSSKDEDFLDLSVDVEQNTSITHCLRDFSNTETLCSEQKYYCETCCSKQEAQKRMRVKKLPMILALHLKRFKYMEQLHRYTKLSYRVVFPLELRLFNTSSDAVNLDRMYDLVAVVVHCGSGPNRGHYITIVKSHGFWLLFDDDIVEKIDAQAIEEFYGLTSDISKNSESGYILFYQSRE
Chain of USP7 (Q93009 whole entry, looked up): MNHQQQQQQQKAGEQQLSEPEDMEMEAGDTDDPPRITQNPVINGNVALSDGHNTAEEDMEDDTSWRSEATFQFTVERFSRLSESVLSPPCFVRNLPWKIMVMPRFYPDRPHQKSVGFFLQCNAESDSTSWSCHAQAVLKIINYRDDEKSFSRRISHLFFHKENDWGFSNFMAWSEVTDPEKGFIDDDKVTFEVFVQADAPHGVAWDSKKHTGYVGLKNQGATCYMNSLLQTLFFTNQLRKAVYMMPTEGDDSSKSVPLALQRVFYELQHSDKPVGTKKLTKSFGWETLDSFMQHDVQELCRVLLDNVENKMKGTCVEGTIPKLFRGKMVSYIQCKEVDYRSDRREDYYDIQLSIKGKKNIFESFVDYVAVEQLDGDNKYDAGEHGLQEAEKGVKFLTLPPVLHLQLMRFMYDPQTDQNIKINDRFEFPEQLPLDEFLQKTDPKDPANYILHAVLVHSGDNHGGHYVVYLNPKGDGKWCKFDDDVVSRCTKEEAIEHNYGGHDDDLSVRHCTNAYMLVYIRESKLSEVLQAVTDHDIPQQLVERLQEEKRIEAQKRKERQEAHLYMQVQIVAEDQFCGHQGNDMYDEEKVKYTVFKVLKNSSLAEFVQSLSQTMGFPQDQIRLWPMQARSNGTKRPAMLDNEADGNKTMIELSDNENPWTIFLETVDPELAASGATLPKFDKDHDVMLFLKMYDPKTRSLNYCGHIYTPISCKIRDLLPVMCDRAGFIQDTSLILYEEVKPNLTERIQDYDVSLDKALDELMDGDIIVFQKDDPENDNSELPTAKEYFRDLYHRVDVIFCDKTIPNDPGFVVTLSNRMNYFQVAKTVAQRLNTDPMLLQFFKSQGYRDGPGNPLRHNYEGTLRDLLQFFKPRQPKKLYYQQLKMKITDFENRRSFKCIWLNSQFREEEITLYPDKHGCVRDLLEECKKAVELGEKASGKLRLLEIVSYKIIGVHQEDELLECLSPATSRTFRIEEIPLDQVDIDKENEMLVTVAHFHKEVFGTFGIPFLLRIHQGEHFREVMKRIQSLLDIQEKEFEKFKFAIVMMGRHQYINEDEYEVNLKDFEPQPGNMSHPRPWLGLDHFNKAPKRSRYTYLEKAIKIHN
Chain of USP54 (Q70EL1 whole entry): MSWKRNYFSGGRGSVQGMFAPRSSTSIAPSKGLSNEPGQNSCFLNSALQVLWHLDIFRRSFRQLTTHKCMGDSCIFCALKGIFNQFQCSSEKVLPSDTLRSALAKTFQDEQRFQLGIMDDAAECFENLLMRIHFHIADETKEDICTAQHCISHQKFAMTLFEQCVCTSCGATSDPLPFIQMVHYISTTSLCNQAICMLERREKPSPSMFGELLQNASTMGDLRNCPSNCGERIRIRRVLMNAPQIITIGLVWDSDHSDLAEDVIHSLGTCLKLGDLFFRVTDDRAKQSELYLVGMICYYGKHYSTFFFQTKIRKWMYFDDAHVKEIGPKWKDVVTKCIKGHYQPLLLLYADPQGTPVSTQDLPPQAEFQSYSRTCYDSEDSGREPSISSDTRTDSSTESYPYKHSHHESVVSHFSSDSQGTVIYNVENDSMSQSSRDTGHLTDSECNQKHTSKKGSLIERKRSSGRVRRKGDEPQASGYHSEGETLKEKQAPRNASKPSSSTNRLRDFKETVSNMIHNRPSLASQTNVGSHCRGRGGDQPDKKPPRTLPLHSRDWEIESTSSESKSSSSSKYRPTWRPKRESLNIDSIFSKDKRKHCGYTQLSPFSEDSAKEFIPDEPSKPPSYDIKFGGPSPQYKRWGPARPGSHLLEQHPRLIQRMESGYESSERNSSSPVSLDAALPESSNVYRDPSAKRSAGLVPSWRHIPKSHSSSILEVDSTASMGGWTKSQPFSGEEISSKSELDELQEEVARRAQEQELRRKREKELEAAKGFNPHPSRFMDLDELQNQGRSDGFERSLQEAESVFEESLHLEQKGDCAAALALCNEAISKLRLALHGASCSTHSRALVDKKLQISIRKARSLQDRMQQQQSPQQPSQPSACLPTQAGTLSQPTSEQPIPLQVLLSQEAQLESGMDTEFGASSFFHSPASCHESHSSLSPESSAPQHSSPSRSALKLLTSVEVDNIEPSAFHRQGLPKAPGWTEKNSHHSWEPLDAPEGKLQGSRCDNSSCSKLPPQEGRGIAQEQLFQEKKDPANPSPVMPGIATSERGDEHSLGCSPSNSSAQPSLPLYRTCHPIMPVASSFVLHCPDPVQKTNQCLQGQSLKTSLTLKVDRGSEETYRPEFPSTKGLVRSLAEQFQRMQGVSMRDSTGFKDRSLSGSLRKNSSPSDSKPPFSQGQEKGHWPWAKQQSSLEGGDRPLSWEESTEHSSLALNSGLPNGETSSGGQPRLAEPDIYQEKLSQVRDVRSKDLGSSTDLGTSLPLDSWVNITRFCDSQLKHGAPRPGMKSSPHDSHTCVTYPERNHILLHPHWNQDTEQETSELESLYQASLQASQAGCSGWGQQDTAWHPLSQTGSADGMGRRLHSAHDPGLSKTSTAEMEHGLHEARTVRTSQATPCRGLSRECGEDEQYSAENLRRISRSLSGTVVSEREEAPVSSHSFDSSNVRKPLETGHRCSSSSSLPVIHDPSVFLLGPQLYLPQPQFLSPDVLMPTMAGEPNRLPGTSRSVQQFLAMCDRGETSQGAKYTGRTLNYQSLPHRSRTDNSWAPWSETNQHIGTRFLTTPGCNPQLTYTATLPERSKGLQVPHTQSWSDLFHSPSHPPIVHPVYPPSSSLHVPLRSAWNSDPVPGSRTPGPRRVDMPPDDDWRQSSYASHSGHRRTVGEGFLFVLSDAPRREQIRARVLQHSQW

Cc1n[nH]c(=O)c2c(NC(=O)CCl)oc(C)c12
inactive: USP42 0.339 | USP46 -0.0434 | USP47 0.166 | USP48 -0.0393 | USP5 -0.00864 | USP54 -0.153 | USP7 -0.0198 | USP8 -0.29
